Nrf2 block: blocks Nrf2 signaling; Potency, µM (series often up to 46 µM), for the others: top-dose activity change, negative = inhibition, actives largely listed as inhibitors; A549 ARE-Fluc reporter, luciferase luminescence, 18-24 h; hit rate 2.1% among 360,000; further: on the % scale 0 is the no-effect control and ±100 the full control effect; nearly all actives have a fitted effect of over 60% in size
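Quantitative HTS in A549 cells stably bearing an antioxidant response element-firefly luciferase construct. Inhibition of Nrf2-driven transcription was scored by luminescence after 18-24 h of compound exposure at 37 °C.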
A549 viability: kills or reduces viability of A549 cells in Nrf2 counter-screen. A549 ARE-Fluc cells, CellTiter-Fluor viability, 18-24 h. Potency, µM (titrated, usually from 46 µM), without a hit: top-dose activity change, negative = cytotoxicity, usual class: inhibitors. hit rate 0.16% among 390,000; further: on the % scale 0 is the no-effect control and ±100 the full control effect
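A549 ARE-Fluc cells in 5% FBS OPTI-MEM, 5000 cells/well, rested 2 h then exposed to compounds in concentration-response for 18-24 h at 37 °C. Viability by CellTiter-Fluor fluorescence (Ex 405/Em 525) after 30 min; luciferase luminescence (BugLite, 15 min, RT) read afterwards.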
Nrf2 ARE act: Nrf2 pathway activation; hit rate 0.31% among 410,000; AREc32 ARE-luciferase reporter (MCF7-derived line), luminescence, 24 h; Potency, µM (doses to about 46.1 µM), for inactives: top-dose activation, actives largely listed as activators; further: % of control where 0% means no effect; nearly all actives have a fitted effect of over 65% in size
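Quantitative high-throughput format: AREc32 reporter cells, 1000 per well, received compound by pin transfer and were incubated 24 hr at 37 deg C, 5% CO2, before Steady-Glo luminescence detection.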
Pin1 inhibitor: blocks the human prolyl isomerase Pin1; hit rate 0.009% among 390,000; Potency, µM (titrated, usually from 115 µM), for the others: at the top dose activity, negative = inhibition, actives largely listed as inhibitors; Q13526; Pin1 FP peptide displacement, HiFluor488, 10 min; AID 504891; active means well fitted inhibition curve with a large enough effect in the polarisation, with a control signal flat, not every such curve was filed as active; inconclusive means small, poorly fitted or top-dose-only effect, or effect the other way, or a change in a side signal; inactive means no such curve, though single readings can be large or run the other way; the % refers to the polarisation; further: on the % scale 0 is the no-effect control and ±100 the full control effect
Target sequence (Q13526 whole entry, looked up): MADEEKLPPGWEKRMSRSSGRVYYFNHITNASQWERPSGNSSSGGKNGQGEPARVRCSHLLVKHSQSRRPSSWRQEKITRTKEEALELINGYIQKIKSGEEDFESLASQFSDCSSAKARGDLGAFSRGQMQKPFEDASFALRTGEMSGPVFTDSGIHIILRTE
* = called active by the depositor; ? = inconclusive; . = no result given; [ ] = remark or other dose. Sampled rows, rich in hits. Any-hit rate of the full collection: about 2.2%. Unless noted, the call rests on the fitted dose curve; in most records, active means well fitted curve in the direction sought with a large enough effect; inconclusive means small, poorly fitted or top-dose-only effect, or another doubt; inactive means no such curve, though single readings can be large; an effect the other way counts as inactive or inconclusive. Potency means the concentration at half of the fitted maximal effect.

SMILES	Nrf2 block	A549 viability	Nrf2 ARE act	Pin1 inhibitor
N#CC1=C(SCC(=O)NC2CC2)NC(=O)C(C#N)C12CCCCC2 (stereo not given)	-10%	0%[1.84 µM]	0%	-4%
O=C(Nc1ccc(O)c2c(=O)cc(-c3ccccc3Cl)oc12)c1cc(Cl)cc(Cl)c1	-22%	0%	.	13%
CCC1C(=O)CC2CCN3C(=O)CCC1C23 (stereo not given)	4%	0%	.	0%
C[C@@H]1[C@@H](Sc2ccccc2)CC(=O)O[C@@H]1c1ccc(-c2ccccc2)cc1	18µM*	-8%	?	-3%
FC(F)(F)c1cccc(N2CCN(c3ccc4nnc(-c5ccccc5)n4n3)CC2)c1	16µM*	?	0%	?
CCN(CC)c1ccc(/C=C/c2cccc[n+]2C)c(OC)c1	5.8µM*	7.3µM*	3%	?
CC(CNC(=O)c1ccc(Cn2c(=O)c3cccn3c3cccnc32)cc1)c1ccccc1 (stereo not given)	15%	8%	0%	6%
CCOCCCNC(=O)c1ccc(-n2c(-c3ccccc3)cc3c2CCCC3)cc1	?	-6%	11µM*	?
Cc1ccccc1OCC(=O)Nc1ccc2nc(SCC(=O)N3CCOCC3)sc2c1	?	0%	1%	2%
CCN(c1ccccc1)S(=O)(=O)c1cc(C(=O)OCC(=O)c2c(N)n(C)c(=O)n(C)c2=O)ccc1C	18µM*	?	3%	21%
Cc1nc(Cl)sc1C(=O)Nc1ccccc1Cl	-3%	-5%	?	-1%
O=C(/C=C/c1ccccc1)Nc1nc(-c2ccncc2)cs1	13µM*	?	7%	2%
CC1(c2ccc3ccccc3c2)NC(=O)N(CC(=O)N2CCC(C(N)=O)CC2)C1=O (stereo not given)	-16%	0%	1%	-3%
O=C(Nc1ccc(Br)cc1)c1cccc(S(=O)(=O)Nc2ccccn2)c1	13µM*	?	1%	6%
Oc1ccccc1-n1nc2ccc3nonc3c2n1	-1%	1%	10µM*	3%
COc1ccccc1NC(=O)C1=C(C)Nc2c(C(=O)Nc3ccc(F)cc3)cnn2C1c1cccc([N+](=O)[O-])c1 (stereo not given)	-11%	1%	4%	0%
COc1ccccc1NC(=O)CCn1nc(-c2ccccc2)c2ccccc2c1=O	23µM*	?	3%	?
CCOC(=O)c1cc(-c2ccc(Cl)cc2)nc2c1c(C)nn2CCC#N	?	-5%	2%	8%
CCCCCn1c(=O)[nH]c2cc(C(=O)NCc3ccc(C)cc3)ccc2c1=O	1%[9.27 µM]	-2%	-1%	?
O=S(=O)(NCC1CCN(c2ccc(S(=O)(=O)N3CCOCC3)cc2)CC1)c1ccc(F)cc1	21µM*	?	1%	10%
CCN(c1ccccc1)S(=O)(=O)c1ccc(C(=O)Nc2nnc(CSC)o2)cc1	12µM*	?	1%	-13%
CC(C)Cc1ccc(CN2CCCC(NC(=O)CCN3CCCCC3=O)C2)cc1 (stereo not given)	3%	7%	-2%	-13%
Cn1c(N)c(C(=O)COC(=O)c2cccnc2Cl)c(=O)n(C)c1=O	2%	-1%	1%	-4%
CCCCC(O)C(=O)Nc1cc(C(F)(F)F)ccc1Cl (stereo not given)	14%	2%	.	-2%
C=CCNc1nc2c(c(=O)n(C)c(=O)n2C)n1CC	-15%	1%	0%	-4%
SMILES	Nrf2 block	A549 viability	Nrf2 ARE act	Pin1 inhibitor
Cc1cccc(Cn2c(Cc3ccccc3)nc3ccccc32)c1	?	-5%	4%	0%
COc1cccc(C(=O)NCc2cn3ccccc3n2)c1	23µM*	-1%	9%	4%
CCOC(=O)N1CCN(c2nc(C(F)(F)F)nc3c(C)cc(C)cc23)CC1	23µM*	-10%	-1%	2%
COc1ccccc1NC(=O)C1CCN(S(=O)(=O)c2ccc3[nH]c4c(c3c2)CCCCC4)CC1	?	14%	1%	8%
CCSc1nnc(NC(=O)CSc2nc3c(c(=O)n2CC)SC(C)C3)s1 (stereo not given)	18µM*	-14%	0%	3%
CN1C(=O)CC2(C=CC(=O)C=C2OC(=O)c2ccccc2)c2ccccc21 (stereo not given)	8%	3%	.	-1%
C=CC[C@@H](CC(=O)N(CCO)Cc1ccccc1)C(=O)N[C@H](COC(=O)[C@@H](CC=C)Cc1ccc(F)cc1)Cc1ccccc1	?	-29%	-2%	-9%
COc1cccc(C(=O)Nc2cc(Cl)c(O)c(Cl)c2)c1	6%	2%	4µM*	-4%
COC(=O)c1cc(CSc2nnc(-c3ccccc3)c(-c3ccccc3)n2)oc1C	21µM*	-13%	2%	24%
Clc1ccc(-c2noc(CSc3nnc(Cc4cccs4)n3-c3ccccc3)n2)cc1	16µM*	-8%	0%	20%
CCOc1cc(/C=C2\SC(=O)N(CC(=O)Nc3ccccc3F)C2=O)cc([N+](=O)[O-])c1O	18µM*	?	4%	?
CCN(CC)CCn1c2c(c(SCC(=O)Nc3cccc(C(F)(F)F)c3)nc1=O)CCC2	.	13%	0%	-2%
CCOc1ccc(S(=O)(=O)N2CCN(C(=O)COc3ccc(Br)cc3)CC2)cc1	16µM*	?	4%	?
Cc1cc2c(s1)c1cnn(Cc3c(F)c(F)c(C(F)(F)F)c(F)c3F)c(=O)c1n2C	2%	2%	.	1%
CC(=O)c1c(C)[nH]c(C(=O)OCc2cccc(Cl)c2)c1C	?	-1%	8%	8%
CCOC(=O)c1ccc(S(=O)(=O)N2CCN(c3nc(-c4ccccc4)nc4ccccc34)CC2)cc1	?	-1%	.	-1%
Cc1nc2c(c(=O)n1CCC1=CCCCC1)c1nc3ccccc3nc1n2/N=C/c1ccccc1	?	.	1%	48%
COc1ccc2oc3cc(Cl)ccc3c(=O)c2c1	.	.	7.9µM*	.
COc1ccc(-c2nc(Cn3c(SCc4ccc(F)cc4)nc4cccnc43)c(C)o2)cc1	18µM*	?	0%	30%
COc1ccc(-n2c(-c3cccc(OC)c3)nc(=S)c3c2CCCC3)cc1	26µM*	-12%	3%	2%
Cc1ccc(S(=O)(=O)c2cc3ccccc3oc2=O)cc1	-14%	-1%	5.6µM*	4%
CCC(Cc1ccccc1)NC(=O)c1ccc2nc(N3CCC(C)CC3)sc2c1 (stereo not given)	-27%	5%	4%	4%
COc1ccc(-c2noc(CSc3nnc(Cc4ccccc4)n3-c3cccc(C)c3)n2)cc1OC	?	-8%	4%	56%
COc1ccc(CNC(=O)C2CCCN(S(=O)(=O)N(C)c3ccc(F)cc3)C2)cc1OC (stereo not given)	23µM*	-3%	0%	-5%
COc1ccc(C2=NS(=O)(=O)N(C)C(C(=O)NCc3ccccc3)=C2)cc1OC	-12%	-19%	0%	2%

High-throughput results: PubChem BioAssay, National Center for Advancing Translational Sciences (NCATS)
